Source: PubChem
RECQ1 inh-1 – qHTS Assay for Inhibitors of RecQ-Like Dna Helicase 1 (RECQ1). ATP-dependent DNA helicase Q1 (Homo sapiens), P46063. actives 0.54% (n = 240,000). Potency, µM (series often up to 57.3 µM), actives largely listed as inhibitors. AID 2549, 2010. RECQ1 DNA unwinding, red fluorescence kinetic read; note: nearly all actives have a fitted effect of over 30% in size
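50 nM RECQ1T1 preincubated 15 min with compound in Tris pH 8.0 buffer with MgCl2, DTT, Tween-20 and 2.5 ug/ml poly(dI-dC); started with 200 nM TAMRA/BHQ-2 forked duplex and 2 mM ATP. Unwinding read as fluorescence (525/598 nm), two reads 2 h apart.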
APE1 inh – qHTS Assay for Inhibitors of the Human Apurinic/apyrimidinic Endonuclease 1 (APE1) | AID 2517, 2012 | Potency, µM (highest dose often 65.8 µM), most hits filed as inhibitors | actives 0.35% (n = 350,000) | DNA repair nuclease/redox regulator APEX1 (Homo sapiens), P27695 | recombinant APE1, TAMRA/BHQ-2 abasic DNA cleavage fluorescence; note: nearly all actives have a fitted effect of over 55% in size
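Kinetic fluorescence read (525 ex/598 em nm, three reads 60 s apart) of AP-site incision; signal = third minus first read. Enzyme 0.75 nM, dual-labelled THF duplex 50 nM, compound preincubation 15 min RT.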
L3MBTL1 inh-1 – qHTS Assay for the Inhibitors of L3MBTL1; actives 0.66% (n = 230,000); AlphaScreen L3MBTL1–H3K9me1 peptide binding; Potency, µM (titrated, usually from 57.1 µM), most hits filed as inhibitors; Lethal(3)malignant brain tumor-like protein 1 (Homo sapiens), Q9Y468; note: nearly all actives have a fitted effect of over 60% in size
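Read-out is AlphaScreen signal from streptavidin donor and nickel chelate acceptor beads (10 ug/mL final each) bridging L3MBTL1 (50 nM) and biotinylated K9-monomethylated H3(1-15) peptide (75 nM), after 30 min compound exposure at room temperature.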
KDM4E inh – qHTS Assay for Inhibitors of Human Jumonji Domain Containing 2E (JMJD2E). Lysine-specific demethylase 4E (Homo sapiens), B2RXH2. JMJD2E catalytic domain, FDH-coupled NADH fluorescence (FDH is formaldehyde dehydrogenase). Potency, µM (highest dose often 57.1 µM), most hits filed as inhibitors. actives 1.6% (n = 230,000). AID 2147, 2009; active = well fitted inhibition curve with a large enough effect, not every such curve was filed as active; inconclusive = small, poorly fitted or top-dose-only effect, or another doubt; inactive = no such curve, though single readings can be large or run the other way; note: nearly all actives have a fitted effect of over 50% in size
Target sequence (B2RXH2 1-337 limits assumed): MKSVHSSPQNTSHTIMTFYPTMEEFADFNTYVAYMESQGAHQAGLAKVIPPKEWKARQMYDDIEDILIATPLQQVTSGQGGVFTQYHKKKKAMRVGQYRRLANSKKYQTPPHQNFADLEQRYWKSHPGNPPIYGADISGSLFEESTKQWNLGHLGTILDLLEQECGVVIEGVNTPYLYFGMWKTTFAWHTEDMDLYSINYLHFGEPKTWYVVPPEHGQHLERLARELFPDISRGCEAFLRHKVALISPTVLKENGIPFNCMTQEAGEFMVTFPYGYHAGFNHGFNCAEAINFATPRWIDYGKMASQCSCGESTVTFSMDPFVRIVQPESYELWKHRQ
TDP1 block – qHTS Assay for Inhibitors of Tyrosyl-DNA Phosphodiesterase (TDP1) | Tyrosyl-DNA phosphodiesterase 1 (Homo sapiens), Q9NUW8 | recombinant TDP1, AlphaScreen DNA substrate cleavage | Potency, µM (top dose mostly 130 µM), hits mostly inhibitors | actives 0.28% (n = 350,000) | AID 485290, 2010; note: nearly all actives have a fitted effect of over 40% in size
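Compounds were preincubated with Tdp1 (1 nM final) for 15 min at room temperature before substrate (15 nM final) started a 5 min reaction; beads (10 ug/ml final) were then added for 10 min before AlphaScreen detection.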
BLM helicase inh – qHTS Assay for Inhibitors of Bloom's syndrome helicase (BLM); recombinant BLM DNA unwinding, fluorescence dequenching; Potency, µM (highest dose often 56.1 µM), usual class: inhibitors; actives 0.2% (n = 350,000); RecQ-like DNA helicase BLM (Homo sapiens), P54132; AID 2528, 2010; note: nearly all actives have a fitted effect of over 35% in size
RECQ1 conf – Confirmation qHTS Assay for Inhibitors of RecQ-Like Dna Helicase 1 (RECQ1) | shares compounds with RECQ1 inh-1 | RECQ1 helicase DNA unwinding, fluorescence | Potency, µM (titrated, usually from 229 µM), hits mostly inhibitors | actives 28% (n = 610); note: nearly all actives have a fitted effect of over 45% in size
ADP FP counter – Counterscreen for RECQ1 Inhibitors: ADP Fluorescence Polarization Displacement Assay; Potency, µM (titrated, usually from 228 µM), usual class: inhibitors; AID 2711, 2010; shares compounds with RECQ1 inh-1; actives 27% (n = 530); ADP fluorescence polarization displacement counterscreen; note: nearly all actives have a fitted effect of over 45% in size
RECQ1 inh-2 – Confirmation qHTS Assay for Inhibitors of RecQ-Like Dna Helicase 1 (RECQ1) - Round 2 Cherry Picks | shares compounds with RECQ1 inh-1 | recombinant RECQ1 DNA unwinding, red fluorescence | Potency, µM (titrated, usually from 119 µM), hits mostly inhibitors | actives 15% (n = 1,100) | AID 504841, 2011; note: nearly all actives have a fitted effect of over 50% in size
L3MBTL1 inh-2 – qHTS Assay for the Inhibitors of L3MBTL1: Hit Validation. L3MBTL1 methyl-lysine binding inhibition, biochemical qHTS. AID 540279, 2011. Potency, µM, actives largely listed as inhibitors. actives 91% (n = 500). shares compounds with L3MBTL1 inh-1; note: nearly all actives have a fitted effect of over 70% in size
L3MBTL1 ctr – qHTS Assay for the Inhibitors of L3MBTL1: Hit Validationin AlphaScreen Counterscreen; shares compounds with L3MBTL1 inh-1; AlphaScreen counterscreen, signal inhibition; Potency, µM (series often up to 57.1 µM), most hits filed as inhibitors; 500 tested, under 10 active
A number is an active result; 0 = inactive; ? = inconclusive; - = no result shown. Many of the other results were omitted from the sample, so hits are more common in it than they were. Unless noted, calls come from the whole dose curve; as a rule, active = well fitted curve in the direction sought with a large enough effect; inconclusive = small, poorly fitted or top-dose-only effect, or another doubt; inactive = no such curve, though single readings can be large; an effect the other way counts as inactive or inconclusive.

SMILES	RECQ1 inh-1	APE1 inh	L3MBTL1 inh-1	KDM4E inh	TDP1 block	BLM helicase inh	L3MBTL1 inh-2	L3MBTL1 ctr	others
CN1CCC(N2CC3CC(C2)c2cccc(=O)n2C3)CC1 (stereo not given)	0	0	39.8µM	0	0	0	26.7	0
CCOC(=O)c1ccc(NC(=O)c2cccn(Cc3ccc(C)cc3)c2=O)cc1	-	-	-	-	0	0	-	-
CC(=O)NC(Cc1ccc(N(CCCl)CCCl)cc1)C(=O)NC(C(=O)O)C(C)C (stereo not given)	0	0	0	?	0	0	-	-
CCOc1ccc(N2C(=O)/C(=C/c3ccc(C)o3)C(=O)NC2=S)cc1	-	0	22.4µM	-	-	0	2.67	0
COc1cccc(OC)c1-c1nn2c(-c3n[nH]c4c3CCC4)nnc2s1	-	-	-	-	0	-	-	-
Cc1cc(/C=C2\C(=O)NC(=O)N(Cc3ccccc3)C2=O)c(C)n1-c1ccc(Cl)c(C(=O)O)c1	35.5µM	?	4.47µM	?	-	0	0.752	0
C=C1C(=O)O[C@@H]2C[C@@H](C)[C@@H]3C=CC(=O)[C@@]3(C)[C@@H](OC(=O)CC(=O)O[C@H]3[C@@H]4C(=C)C(=O)O[C@@H]4C[C@@H](C)[C@@H]4C=CC(=O)[C@]43C)[C@H]12	25.1µM	0	-	0	0	22.4µM	-	-	RECQ1 conf=14.1µM;ADP FP counter=0
O=C(O)c1ccccc1-c1nc2ccccc2n1-c1ccccc1	11.2µM	0	0	0	0	0	-	-	RECQ1 conf=39.8µM;RECQ1 inh-2=1.78µM
COC[C@H]1OC(=O)c2coc3c2[C@@]1(C)C1=C(C3=O)[C@@H]2CCC(=O)[C@@]2(C)C[C@H]1OC(C)=O	35.5µM	0	-	-	0	-	-	-	RECQ1 inh-2=0
